Assay outcomes as filed in PubChem BioAssay.
HepG2 viability: qHTS for Inhibitors of TGF-b: Cytotox Counterscreen; HepG2 CAGA-GFP viability, ATP luminescence, 18 h; hit rate 0.76% among 410,000; Potency, µM (doses to about 46.1 µM), inactives show at the highest dose activity change, negative = cytotoxicity, hits mostly cytotoxic
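CellTiter-Glo luminescence gave cytotoxicity after 18 hours at 37 degrees C. The cells were HepG2 CAGA-GFP in 1% FBS DMEM, stimulated with 500 pg/mL TGF-beta after compound addition. %Activity was normalised to no-cell wells (complete cell-killing) and DMSO (no toxicity), and curves were fitted and classified.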
S2 tox: Viability Counterscreen for Primary qHTS for Inhibitors of ATXN expression | S2 cells (HEK-293 line with an ATXN2-luciferase reporter) viability, CellTiter-Fluor protease fluorescence, 24 h | Potency, µM (highest dose often 56.7 µM), actives largely listed as cytotoxic | hit rate 0.49% among 400,000; note: nearly all actives have a fitted effect of over 40% in size
ATXN2 expr inh: Primary qHTS for Inhibitors of ATXN expression; HEK-293 ATXN2-luciferase reporter, luminescence, 24 h; Potency, µM (top dose mostly 57 µM), for the others: at the top dose activity change, negative = inhibition, actives largely listed as inhibitors; hit rate 0.72% among 360,000; AID 1745845, 2022; note: % is set by controls: 0 for no effect and ±100 for the full control effect; nearly all actives have a fitted effect of over 55% in size
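qHTS (up to 57 uM final) was run with 24 h compound exposure of reporter cells at 37 °C. Each well was multiplexed: SteadyGlo luminescence measured ATXN2-luciferase expression after a fluorogenic Gly-Phe-AFC viability readout (25 uM final).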
TGFb inhibitor: qHTS for Inhibitors of TGF-b; Potency, µM (titrated, usually from 46.1 µM), without a hit: at the highest dose activity, negative = inhibition, hits mostly inhibitors; HepG2 CAGA-GFP TGF-b/SMAD3 reporter, GFP fluorescence, 18 h; TGF-beta stimulated, 500 pg/mL final; AID 588855, 2011; hit rate 1.2% among 410,000; note: % is set by controls: 0 for no effect and ±100 for the full control effect; nearly all actives have a fitted effect of over 65% in size
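Cell-based qHTS in HEPG2 carrying a CAGA-GFP Smad reporter; compounds added before 500 pg/mL final TGF-beta, 18 h incubation at 37 degrees C, GFP fluorescence quantified per cell by imaging cytometry.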
Gal4-VP16 FLuc: VP16 counterscreen qHTS for inhibitors of ROR gamma transcriptional activity; Drosophila S2 Gal4-VP16 UAS-luciferase, luminescence, 20 h; Potency, µM (series often up to 53.6 µM), for the others: at the highest dose activity, negative = inhibition, actives largely listed as inhibitors; hit rate 3.5% among 310,000; AID 2546, 2010;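 note: Gal4-VP16 expression switched on by copper sulfate through the metallothionein promoter; % is set by controls: 0 for no effect and ±100 for the full control effect; nearly all actives have a fitted effect of over 50% in size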
RORg inh: qHTS for inhibitors of ROR gamma transcriptional activity; Nuclear receptor ROR-gamma (Mus musculus), P51450; Drosophila S2 Gal4-RORgamma UAS-luciferase reporter, 20 h; Potency, µM (doses to about 53.6 µM), inactives show top-dose activity change, negative = inhibition, most hits filed as inhibitors; hit rate 5.4% among 310,000; note: % is set by controls: 0 for no effect and ±100 for the full control effect; nearly all actives have a fitted effect of over 60% in size
Target sequence (P51450 whole entry, looked up, the tested form may be a part): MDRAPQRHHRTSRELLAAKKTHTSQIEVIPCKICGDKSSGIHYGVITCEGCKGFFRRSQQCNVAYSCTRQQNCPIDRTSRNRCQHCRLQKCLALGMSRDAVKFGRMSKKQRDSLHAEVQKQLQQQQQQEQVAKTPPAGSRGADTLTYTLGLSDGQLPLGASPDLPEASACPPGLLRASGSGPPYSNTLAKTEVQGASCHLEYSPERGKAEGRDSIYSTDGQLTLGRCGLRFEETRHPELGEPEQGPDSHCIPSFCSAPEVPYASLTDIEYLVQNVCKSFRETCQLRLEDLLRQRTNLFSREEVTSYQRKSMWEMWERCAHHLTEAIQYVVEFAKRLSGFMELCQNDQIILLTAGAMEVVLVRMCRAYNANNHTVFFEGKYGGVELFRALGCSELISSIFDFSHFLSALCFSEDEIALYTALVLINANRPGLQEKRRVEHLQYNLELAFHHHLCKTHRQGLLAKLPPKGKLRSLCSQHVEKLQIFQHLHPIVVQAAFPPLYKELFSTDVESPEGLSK
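Stable Schneider cell line, Gal4 DNA-binding domain fused to ROR gamma, UAS-luciferase. Cmpd 1 hr RT → CuSO4 700 uM final → 20 hr RT → luciferase reagent 10 min → luminescence.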
Active calls of the source: *; i = inactive; ? = inconclusive; . = not tested or not shown; [ ] = remark or other dose. Shown are actives, neighbours in structure and some others; about 6.1% of the full set was active somewhere. Calls come from the whole dose curve; as a rule, active = well fitted curve in the direction sought with a large enough effect; inconclusive = small, poorly fitted or top-dose-only effect, or another doubt; inactive = no such curve, though single readings can be large; an effect the other way counts as inactive or inconclusive. Potency is the fitted concentration of half-maximal effect.

SMILES	HepG2 viability	S2 tox	ATXN2 expr inh	TGFb inhibitor	Gal4-VP16 FLuc	RORg inh
CN(C)S(=O)(=O)c1ccc2c(c1)N(CC(=O)Nc1ccc(F)cc1)C(=O)CS2	-1%	?	-9%	?	.	.
CCn1c(-c2ccc(N)cc2)nc2ccccc21	-40%	i	26%	-28%	8%	4%
O=C(O)c1csc(N/N=C/c2ccc(Br)cc2)n1	0%	i	8%	-6%	5µM*	2.5µM*
Cc1cccc(OC(=O)c2cc(-c3ccc4c(c3)OCCO4)on2)c1C	-2%	i	20%	-1%	.	.
O=C(N/N=C/c1sc(N2CCOCC2)nc1-c1ccccc1)c1ccccc1Cl	-3%	.	0%	2%	-7%	0%
CCCCCCCC/C=C\CCCCCCCC(=O)OC[C@@H](O)[C@H]1OC[C@H](O)[C@H]1O	.	i	.	.	.	.
COc1ccc2c(c1)OC(C)CN(CCNC(=O)c1ccc(-n3cccn3)cc1)C2 (centres undefined)	.	i	.	.	.	.
CCc1nc2c(OCc3ccc(Cl)cc3Cl)cccn2c1N(C)C(=O)CC(C)C	11µM*	i	?	?	.	.
COc1ccc(C)cc1Nc1n[n+](-c2ccccc2)c(-c2c(Cl)cccc2Cl)s1	13µM*	11µM*	0%	?	16µM*	7.1µM*
Cc1ccc(N/C=C/C(=O)c2cccs2)cc1C	-10%	i	?	-12%	?	13µM*
Cc1cc2nn(-c3ccc(F)cc3)nc2cc1NC(=O)c1cccc([N+](=O)[O-])c1C	-1%	?	20%	0%	.	.
O=C(O)c1ccc2c(c1)C(=O)N(C(Cc1ccc(O)cc1)C(=O)O)C2=O (centres undefined)	22%	i	5%	-5%	-7%	3%
CC(=O)Nc1cccc(/C(C)=N/NC(=O)c2ccc(Cl)cc2Cl)c1	-21%	i	4%[11.3 µM]	-15%	-4%	38%
CCCCNc1ccc(C(F)(F)F)cc1S(=O)(=O)NCCc1ccc(F)cc1	5µM*	?	0%	?	.	.
CSC1=C(C#N)C(c2ccc(Cl)cc2)C2=C(CC(C)(C)CC2=O)N1 (centres undefined)	4%	?	-21%	11µM*	-4%	29%
CCN=c1scc(C)n1/N=C/c1cc(Br)c(O)c(Br)c1	-19%	?	52%	-15%	4%	-22%
Cc1cc(C)cc(NC(=S)N(CCN2CCCCC2)Cc2ccco2)c1	-15%	i	-25%	-8%	0%[10 µM]	10µM*
Cc1cccc2cc(-c3nc4ccc(C(=O)O)cc4[nH]3)c(=O)oc12	-31%	i	-4%	9%	5µM*	2.8µM*
C=CCN1CC(C(=O)N(CCCN(C)C)C(=O)NCC)CC2c3cccc4[nH]cc(c34)CC21 (centres undefined)	.	.	.	.	2%	-3%
CCOC(=O)c1c(-c2ccccc2)csc1NC(=S)NC	-46%	i	-15%	?	1µM*	?
O=C(CCl)N1c2ccccc2OCC1c1ccccc1 (centres undefined)	19%	?	-3%	0%	-12%	22%
Cc1ccc(-c2nn(-c3ccccc3)cc2/C=N/NC(=O)c2ccc(Br)o2)cc1	-25%	i	-11%	?	4µM*	2.8µM*
S=C(Nc1ccc(Oc2ccccc2)cc1)NC1CCCC1	-1%	i	13%	-7%	5µM*	5µM*
O=C(CCN1CCN(S(=O)(=O)c2ccc(Br)cc2)CC1)Nc1ccccc1F	19%	i	-24%	?	-5%	7%
CCOC(=O)c1c(NC(=O)c2cc3nc(-c4ccc(Br)cc4)cc(C(F)(F)F)n3n2)sc(C(C)=O)c1C	-3%	.	.	6%	.	.
SMILES	HepG2 viability	S2 tox	ATXN2 expr inh	TGFb inhibitor	Gal4-VP16 FLuc	RORg inh
COc1ccc(CC(N)c2csc(NC(=O)c3cccs3)n2)cc1 (centres undefined)	-26%	i	-30%	14µM*	.	.
O=C(NCc1nnnn1-c1ccc(F)cc1)c1ccc([N+](=O)[O-])o1	-180%	i	21%	14µM*	.	.
O=C(NC(=S)NNC(=O)c1ccccc1[N+](=O)[O-])c1ccc(Br)cc1	-13%	i	13%	2%	6.3µM*	6.3µM*
COc1cccc(CNC(=O)c2c(C)nn(-c3ccc(F)cc3)c2-n2cccc2)c1	-17%	?	-26%	3%	.	.
O=[N+]([O-])c1cc2c(cc1/C=N/Nc1nc(N3CCCC3)nc(N3CCCC3)n1)OCO2	5%	i	-36%[11.3 µM]	-13%	-10%	-18%[10 µM]
CN(CC(=O)O)c1ccc(/C=C/c2ccnc3ccccc23)cc1	-49%	.	.	?	.	.
Fc1ccc(Nc2nc(SCc3cccc(F)c3)nc3ccccc23)cc1	13µM*	.	.	?	.	.
CC1(C)CC(=O)C(N=Nc2ccc(C(F)(F)F)cc2[N+](=O)[O-])=C(O)C1	-57%	?	?	13µM*	?	-35%
Cc1ccc(OCC(=O)N2N=C(c3ccncc3)CC2(O)C(F)(F)F)cc1C (centres undefined)	-30%	i	.	?	-15%	4µM*
Cc1ccc2nc(C3CCCCC3)c(Cc3cccc(F)c3)n2c1	-12%	?	?	?	.	.
NC(=O)CC(NC(=O)Cc1cccc2ccccc12)c1ccc(NC2CCCC2)c([N+](=O)[O-])c1 (centres undefined)	4%	i	1%	-10%	.	.
